Source: PubChem BioAssay (NCI)
This is part of a sample that, as a whole, favours compounds with a hit. Of some 83,000 tested, about 20% had one in any assay.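 Results are percent growth after 48 hours of single-concentration exposure. 100 means growth as in untreated cells, lower positive values show inhibition; negative values down to -100 show cell death.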 Calls of active or inactive are those of the source. How the source made its calls: active means growth percent below 10; inactive means the rest.

What was measured:
Assay in all cases: NCI-60 one-dose screen, 48 h (100 = growth as untreated, 0 = no growth, -100 = all killed)
Conditions in all cases: 10 µM unless noted
[1] = test system: HCT-15 colon
[2] = test system: HT29 colon
[3] = test system: SNB-75 CNS
[4] = test system: SNB-19 CNS
[5] = test system: U251 CNS
[6] = test system: PC-3 prostate
[7] = test system: SK-MEL-5 melanoma
[8] = test system: UACC-62 melanoma
[9] = test system: LOX IMVI melanoma
[10] = test system: SK-MEL-28 melanoma
[11] = test system: SK-MEL-2 melanoma
[12] = test system: EKVX NSCLC
[13] = test system: SN12C renal
[14] = test system: UO-31 renal
[15] = test system: TK-10 renal
[16] = test system: ACHN renal
[17] = test system: CAKI-1 renal
[18] = test system: A498 renal
[19] = test system: CCRF-CEM leukemia
[20] = test system: MOLT-4 leukemia

Measured: growth

O=C(Nc1ccccc1)Oc1ccccc1-c1ccccc1
inactive: [1] 102% | [2] 96.5% | [3] 75.5% | [4] 99.5% | [5] 95.2% | [6] 80.4% | [7] 97.9% | [8] 93.2% | [9] 95.2% | [10] 107% | [11] 93.2% | [12] 96.5% | [13] 98.5% | [14] 57.7% | [15] 94.1% | [16] 99.9% | [17] 88.2% | [18] 75.3% | [19] 95.8%

COc1ccc(-c2nc(SC(C)C)nc(NNC(N)=O)c2C#N)cc1
inactive: [1] 58.6% | [2] 106% | [3] 59.1% | [4] 89% | [5] 93.5% | [6] 75.9% | [7] 89.1% | [8] 85.8% | [9] 76.7% | [10] 93% | [11] 92.9% | [12] 99.2% | [13] 83.9% | [14] 68.2% | [15] 97.1% | [16] 90.1% | [17] 72.2% | [18] 90.2% | [19] 88.3% | [20] 78.6%

Cc1cccc(Oc2ccc(Nc3ncnc4ccc(NC(=O)CNCCO)cc34)cc2Cl)c1
inactive: [1] 62.6% | [2] 38.4% | [3] 77.1% | [4] 65.6% | [5] 44.9% | [6] 61.4% | [7] 77.6% | [8] 97.6% | [9] 14.6% | [10] 68.8% | [11] 87.8% | [12] 34.9% | [13] 39.4% | [14] 41% | [15] 39.8% | [16] 27.1% | [17] 52.9% | [18] 49.7% | [19] 72.3% | [20] 62%

CCCCc1ccc(Nc2nnc(SCC(=O)NC(=O)NCC)s2)cc1
inactive: [1] 99.9% | [2] 103% | [3] 83% | [4] 119% | [5] 96% | [6] 91% | [7] 103% | [8] 78.2% | [9] 94.1% | [10] 105% | [11] 90.8% | [12] 110% | [13] 97% | [14] 84.4% | [15] 107% | [16] 101% | [17] 115% | [18] 96.6% | [19] 78.8% | [20] 100%

COc1cc(NCC(C)(O)CN(CC(C)C)CC(C)C)c2nc(C)ccc2c1 (stereo not drawn)
inactive: [1] 67.7% | [2] 82% | [3] 81.4% | [4] 87.9% | [5] 94.9% | [6] 64.5% | [7] 86.4% | [8] 68.3% | [9] 86.7% | [10] 99.3% | [11] 96.8% | [12] 91.5% | [13] 81% | [14] 54.5% | [15] 119% | [16] 79% | [17] 67.7% | [18] 56.5% | [19] 85.4% | [20] 80.7%

COc1ccc(/C=C2\COc3ccc(-c4ccccc4)cc3C2=O)cc1O
active: [5] 5.71% | [9] -13.5% | [11] -29.6% | [19] -30.6% | [20] -18.2%
inactive: [1] 19.6% | [2] 25.8% | [3] 31.9% | [4] 71.8% | [6] 27.8% | [7] 32.3% | [8] 41% | [10] 46.7% | [12] 105% | [13] 30.8% | [14] 40.6% | [15] 67.7% | [16] 47.3% | [17] 126% | [18] 55.6%

O=C1c2ccccc2C(=O)c2c(NCCN=Cc3ccccc3O)cccc21
active: [17] -10.3% | [20] -16.4%
inactive: [1] 40.7% | [2] 32.4% | [3] 68.4% | [4] 65.3% | [5] 60.5% | [6] 66.7% | [7] 61.9% | [8] 62.8% | [9] 21.3% | [10] 91.7% | [11] 108% | [12] 56% | [13] 50.3% | [14] 39.3% | [15] 68.5% | [16] 30.9% | [18] 35.1% | [19] 59%

CS(=O)(=O)c1ccc(-c2cc3c(oc2=O)-c2ccccc2OC3O)cc1 (stereo not drawn)
inactive: [1] 94.4% | [2] 105% | [3] 84.6% | [4] 89% | [5] 97.7% | [6] 89.8% | [7] 101% | [8] 92.2% | [9] 98% | [10] 101% | [11] 99.2% | [12] 98.4% | [13] 104% | [14] 74% | [15] 99.9% | [16] 98.6% | [17] 75.4% | [18] 87.7% | [19] 58.9% | [20] 86.3%

O=S(=O)(c1ccccc1)N1CCCc2ccccc21
inactive: [1] 99.3% | [2] 99.8% | [3] 95% | [4] 97.2% | [5] 90.3% | [6] 91.3% | [7] 102% | [8] 91.7% | [9] 96.4% | [10] 105% | [11] 103% | [12] 101% | [13] 98.9% | [14] 80.4% | [15] 94.5% | [16] 99.4% | [17] 101% | [18] 77.1% | [19] 92.4% | [20] 94.6%

CC(=O)OCC(=O)[C@@]1(O)CC[C@H]2[C@@H]3CC(=C(Br)Br)C4=CC(=O)CC[C@]4(C)[C@H]3C(=O)C[C@@]21C
inactive: [1] 94.4% | [2] 92.1% | [3] 81.2% | [4] 92.6% | [5] 82.9% | [6] 76.1% | [7] 95.2% | [8] 82.5% | [9] 97.3% | [10] 102% | [11] 78.7% | [12] 90.1% | [13] 93.6% | [14] 68.3% | [15] 91.2% | [16] 94.1% | [17] 81.7% | [18] 79.5% | [19] 83.3% | [20] 93.1%

CCOC(=O)C1CC(=O)c2cc(OC)c(OC)cc2C1 (stereo not drawn)
inactive: [1] 100% | [2] 88.6% | [3] 91.7% | [4] 100% | [5] 103% | [6] 86.4% | [7] 109% | [8] 88.5% | [9] 104% | [10] 119% | [11] 107% | [12] 114% | [13] 100% | [14] 93.6% | [15] 126% | [16] 107% | [17] 120% | [18] 129% | [19] 84.6% | [20] 94.3%

O=C(Nc1ccc2ncnc(Nc3ccc(Oc4cccc(F)c4)c(Cl)c3)c2c1)c1ccc(CNCCO)cc1
inactive: [1] 22.8% | [3] 65.1% | [4] 58.8% | [6] 27.7% | [7] 73.7% | [8] 106% | [11] 94.2% | [12] 47.9% | [13] 48.6% | [14] 73.9% | [15] 57.1% | [16] 28.8% | [17] 55.4% | [18] 71.6%
active: [2] -69.2% | [5] -34% | [9] -76.2% | [10] -44.9% | [19] -19.9% | [20] -0.727%

CCN(CC)CCCC(Nc1c2ccc(Cl)cc2nc2ccc(OC)cc12)c1ccc(Cl)cc1 (stereo not drawn)
inactive: [3] 16.7% | [6] 33.6% | [12] 53.1% | [13] 36.3% | [14] 28.2% | [18] 38.2%
active: [1] -54.7% | [2] -49.6% | [4] 6.15% | [5] -85.9% | [7] -93.7% | [8] -70.6% | [9] -83.3% | [10] -88.7% | [11] -78.7% | [15] -60.4% | [16] -33.7% | [17] -36.9% | [19] -7.24% | [20] -20.9%

COc1cc(NCC(O)CN(CC(C)C)C2CCCC2)c2ncccc2c1 (stereo not drawn)
inactive: [1] 84.2% | [2] 78.3% | [3] 103% | [4] 101% | [5] 79.9% | [6] 68.8% | [7] 93.1% | [8] 98.9% | [9] 82.7% | [10] 103% | [11] 98.3% | [12] 83.2% | [13] 86.4% | [14] 71.7% | [15] 110% | [16] 80.2% | [17] 94.6% | [18] 71.5% | [19] 114%

c1ccc(N2N=C(c3cccc(Nc4ccncc4)c3)CC2c2ccc3c(c2)OCO3)cc1 (stereo not drawn)
active: [1] -26% | [2] 6.66% | [3] 5.74% | [5] 4.31% | [7] -14.3% | [9] -22.1% | [10] -52.7% | [19] 1.64% | [20] 7.98%
inactive: [4] 42.4% | [6] 14.3% | [8] 62.1% | [11] 39% | [12] 45.8% | [13] 40.8% | [14] 30.6% | [15] 63.1% | [16] 28.7% | [17] 25.7% | [18] 46.1%

CC(=O)c1c(C)[nH]c(-c2nc3ccc(N4CCN(C)CC4)cc3[nH]2)c1-c1ccccc1
inactive: [1] 14.9% | [2] 14.5% | [4] 33.2% | [5] 44.7% | [6] 32% | [7] 11.8% | [8] 14.3% | [10] 47.3% | [11] 48.6% | [12] 35.5% | [13] 37.7% | [15] 23.9% | [16] 19.4% | [18] 31.8% | [19] 49.1% | [20] 50.7%
active: [3] -10.6% | [9] 6.13% | [14] 5.51% | [17] 7.67%
